Reference: PubChem BioAssay
Results filed as inconclusive are left out. The source made the active and inactive calls. Unless noted, no cut-off is given here; in the data, nearly all actives have AC50 up to about 26 µM. Non-standard residues stand in square brackets, D forms with d. Residues, ends and D or L forms follow the SMILES beside them. pGlu = O=C1CC[C@@H](C(=O)O)N1; Thz = O=C(O)[C@@H]1CSCN1

system: not listed separately; experiment: EMT-state selective cytotoxicity in co-culture – imaging, PC-3E GFP, TEM4-18 mCherry, primary screen (AID 1345086); conditions: PC-3E GFP / TEM4-18 mCherry co-culture, imaging cell counts; measured here: mesenchymal TEM4-18 mCherry cell survival; at 1 µM;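 note: cells exposed to compound for 72 h before imaging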

| SMILES | normalised cell number |
| --- | --- |
| O=C1CN2Cc3c(ccc(Cl)c3Cl)N=C2N1 | 0.79 |
| CNCC[C@H](Oc1cccc2ccccc12)c1cccs1 | 1 |
| CSc1nc2cc(Oc3cccc(Cl)c3Cl)c(Cl)cc2[nH]1 | 1.03 |
| CN(C)CCc1c[nH]c2ccc(Cn3cncn3)cc12 | 1.13 |
| C[C@@H](c1ncncc1F)[C@](O)(Cn1cncn1)c1ccc(F)cc1F | 0.96 |
| CN(C)CCCC1(c2ccc(F)cc2)OCc2cc(C#N)ccc21 (centres undefined) | 1.31 |
| CC(C)NCC(O)c1ccc(NS(C)(=O)=O)cc1 (centres undefined) | 0.97 |
| O=C(c1ccc(OCCN2CCCCC2)cc1)c1c(-c2ccc(O)cc2)sc2cc(O)ccc12 | 0.93 |
| O=C1CC[C@@H](C(=O)N2CSC[C@H]2C(=O)O)N1 ([pGlu]-[Thz]-OH) | 0.93 |
| CN/C(=C\[N+](=O)[O-])NCCSCc1csc(CN(C)C)n1 | 1.02 |
| CN(C)CCOc1ccc(/C(=C(/CCCl)c2ccccc2)c2ccccc2)cc1 | 1.04 |
| CC(C)(S)C(N)C(=O)O (centres undefined) | 0.96 |
| CC[C@H]1OC(=O)[C@H](C)[C@@H](O[C@H]2C[C@@](C)(OC)[C@@H](O)[C@H](C)O2)[C@H](C)[C@@H](O[C@@H]2O[C@H](C)C[C@H](N(C)C)[C@H]2O)[C@](C)(O)C[C@@H](C)CN(C)[C@H](C)[C@@H](O)[C@]1(C)O | 1.27 |
| NCC(O)c1ccc(O)c(O)c1 (centres undefined) | 1.45 |
| CN1CC(=O)N2[C@H](c3ccc4c(c3)OCO4)c3[nH]c4ccccc4c3C[C@@H]2C1=O | 1.07 |
| Cc1cnc(C(=O)NCCc2ccc(S(=O)(=O)NC(=O)NC3CCCCC3)cc2)cn1 | 0.93 |
| C/C(=C\C(=O)OCCCCCCCCC(=O)O)C[C@@H]1OC[C@H](C[C@@H]2O[C@H]2[C@@H](C)[C@H](C)O)[C@@H](O)[C@H]1O | 1.08 |
| C[C@H]1O[C@H](O[C@H]2[C@H](O)[C@@H](O)[C@@H](O[C@H]3[C@H](O)[C@@H](O)C(O)O[C@@H]3CO)O[C@@H]2CO)[C@H](O)[C@@H](O)[C@@H]1N[C@H]1C=C(CO)[C@@H](O)[C@H](O)[C@H]1O (some centres undefined) | 1 |
| COc1ccc2[nH]c(S(=O)Cc3ncc(C)c(OC)c3C)nc2c1 (centres undefined) | 0.92 |
| COc1c(N2C[C@@H]3CCCN[C@@H]3C2)c(F)cc2c(=O)c(C(=O)O)cn(C3CC3)c12 | 0.99 |
| CCN(CC)CC#CCOC(=O)C(O)(c1ccccc1)C1CCCCC1 (centres undefined) | 1.14 |
| CC(Cc1ccc(O)c(O)c1)(NN)C(=O)O (centres undefined) | 1.3 |

system: Aerobactin synthetase IucA (Klebsiella pneumoniae); experiment: inhibition of K. pneumoniae IucA enzyme – biochemical, Tocris library, absorbance (AID 1345561; call rule not given here;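 note: 100% = enzyme without compound and 0% = no enzyme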); conditions: purified IucA enzyme assay, absorbance (OD) read-out; stronger effect = lower value;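 tested at 8 µM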

| SMILES | remaining activity |
| --- | --- |
| COC(=O)C[C@](O)(CCCC(C)(C)O)C(=O)O[C@@H]1C(OC)=C[C@]23CCCN2CCc2cc4c(cc2[C@H]13)OCO4 | 98.2% (inactive) |
| COc1ccc(C[C@H](C)NC[C@@H](O)c2ccc(O)c(NC=O)c2)cc1 | 116% (inactive) |
| CC(C)C[C@H](NC(=O)[C@@H](O)[C@H](N)Cc1ccccc1)C(=O)O | 117% (inactive) |
| CN(C)CCCC1(c2ccc(F)cc2)OCc2cc(C#N)ccc21 (centres undefined) | 108% (inactive) |
| CCOC(=O)c1ccc(OC(=O)CCCCCN=C(N)N)cc1 | 124% (inactive) |
| Cc1c(C(=O)NN2CCCCC2)nn(-c2ccc(Cl)cc2Cl)c1-c1ccc(I)cc1 | 112% (inactive) |
| CC(C)NCC(O)c1ccc(NS(C)(=O)=O)cc1 (centres undefined) | 91.3% (inactive) |
| CC(CCCCC(=O)Nc1ccc(C(F)(F)F)cc1)NCCc1cnc[nH]1 (centres undefined) | 92.5% (inactive) |
| O=C(c1ccc(OCCN2CCCCC2)cc1)c1c(-c2ccc(O)cc2)sc2cc(O)ccc12 | 120% (inactive) |
| CNCC[C@@H](Oc1ccccc1C)c1ccccc1 | 96.2% (inactive) |
| Cc1cccc(CCN2CCC(C(=O)c3ccc(NS(C)(=O)=O)cc3)CC2)n1 | 104% (inactive) |
| CCCCN1CCCC1CNC(=O)c1cc(C#N)c2ccccc2c1OC (centres undefined) | 113% (inactive) |
| COc1nc(C)nc(Cl)c1NC1=NCCN1 | 93.9% (inactive) |

system: not listed separately; experiment: viability loss in pontine glioma line – cell-based, SU-DIPG-XVII, MIPE5.0, CellTiter-Glo, qHTS, dose response (AID 1347060); conditions: CellTiter-Glo ATP luminescence;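 for AC50: cells exposed to compound for 48 hours before viability readout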

| SMILES | outcome | AC50 |
| --- | --- | --- |
| O=C1CN2Cc3c(ccc(Cl)c3Cl)N=C2N1 | inactive |  |
| O=c1[nH]c(=O)n(C2CCCO2)cc1F (centres undefined) | inactive |  |
| CC(C)C[C@H](NC(=O)[C@@H](O)[C@H](N)Cc1ccccc1)C(=O)O | inactive |  |
| CCOC(=O)c1ccc(OC(=O)CCCCCN=C(N)N)cc1 | inactive |  |
| CC(C)NCC(O)c1ccc(NS(C)(=O)=O)cc1 (centres undefined) | inactive |  |
| CC(=O)NC[C@H]1CN(c2ccc(N3CCOCC3)c(F)c2)C(=O)O1 | inactive |  |
| O=C(c1ccc(OCCN2CCCCC2)cc1)c1c(-c2ccc(O)cc2)sc2cc(O)ccc12 | inactive |  |
| CC[C@H]1OC(=O)[C@H](C)[C@@H](O[C@H]2C[C@@](C)(OC)[C@@H](O)[C@H](C)O2)[C@H](C)[C@@H](O[C@@H]2O[C@H](C)C[C@H](N(C)C)[C@H]2O)[C@](C)(O)C[C@@H](C)CN(C)[C@H](C)[C@@H](O)[C@]1(C)O | inactive |  |
| CN1CC(=O)N2[C@H](c3ccc4c(c3)OCO4)c3[nH]c4ccccc4c3C[C@@H]2C1=O | inactive |  |
| C[C@H]1O[C@H](O[C@H]2[C@H](O)[C@@H](O)[C@@H](O[C@H]3[C@H](O)[C@@H](O)C(O)O[C@@H]3CO)O[C@@H]2CO)[C@H](O)[C@@H](O)[C@@H]1N[C@H]1C=C(CO)[C@@H](O)[C@H](O)[C@H]1O (some centres undefined) | inactive |  |
| CN1[C@@H]2CCC[C@H]1CC(NC(=O)c1nn(C)c3ccccc13)C2 (some centres undefined) | inactive |  |
| COc1nc(C)nc(Cl)c1NC1=NCCN1 |  | 23.5 µM (active) |
| CC(Cc1ccc(O)c(O)c1)(NN)C(=O)O (centres undefined) | inactive |  |
| Cc1cc2c(s1)Nc1ccccc1N=C2N1CCN(C)CC1 | inactive |  |
